The values that follow come from PubChem BioAssay (NCI).

The structures appear in SMILES notation. Compounds without any hit were thinned out: in the full panel of roughly 83,000, 20% have a hit.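 Cells were grown in 96-well plates and exposed to the test compound at a single concentration for 48 hours; results are reported as percent growth, with values below 10 considered active.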 Unmarked numbers belong to inactive results. Active and inactive are the calls of the source.

In this experiment the test system is MDA-MB-468 breast. Kind of experiment: NCI-60 one-dose screen, 48 h (100 = growth as untreated, 0 = no growth, -100 = all killed). The settings on record: 10 µM unless noted.
Take `NC(N)=NC(N)=Nc1cc2ccccc2c2ccccc12`: the growth was -14.2% (active).

Turning to `Clc1ccc(-c2cn(-c3ccccc3)c(-c3ccccc3)n2)c(Cl)c1`, the growth was -61.3% (active).

Regarding `Nc1nonc1-c1nc2ccccc2n1Cc1ccc(F)cc1`, the growth is 23.6%.

For `C=CCn1c(=O)c2cnc(Nc3ccc(N4CCN(C)CC4)cc3)nc2n1-c1cccc(C(C)(C)O)n1`, the growth is -0.604% (active).

Regarding `Cc1ccc(C(=O)NN)cc1`, the growth was 106%.

As for `CCOC(=O)OCC(=O)[C@@]1(O)CC[C@H]2[C@@H]3CCC4=CC(=O)CC[C@]4(C)[C@H]3[C@@H](O)C[C@@]21C`, the growth is 123%.

In the case of `COc1cc(/C=C2\CN(S(=O)(=O)c3ccc(C)cc3)C/C(=C\c3cc(CN4CCCC4)c(O)c(OC)c3)C2=O)cc(CN2CCCC2)c1O`, the growth was -11.9% (active).

Regarding `O=C(CSc1nc2ccccc2c(=O)n1-c1ccc(Cl)c(Cl)c1)Nc1ccc(S(=O)(=O)Nc2ccc(Cl)nn2)cc1`, the growth was 116%.

For `COC(=O)[C@H](C(C)C)n1c(=O)c2cc(OC)c(OC)cc2c2cnc3[nH]ccc3c21`, the growth is 36.5%.

Regarding `CCCCN(CCCC)C(=N)c1ccnc2ccccc12`, the growth was 117%.

For the molecule `O=C(Nc1cccc(C(F)(F)F)c1)Nc1ccc(OCc2nnc(-c3ccc(Cl)cc3)o2)c(F)c1`, the growth was 68.2%.

On to `Cc1ccc(C(C)C)cc1C(=O)C[n+]1ccccc1`, for which the growth was 107%.

Take `Cc1ccc(C(=O)O)o1`: the growth was 112%.

On to `Cn1c(-c2ccccc2)c(/C=C/C2=[N+](C)c3ccccc3C2(C)C)c2ccccc21`, for which the growth was -16.5% (active).

On to `CCN(C(=O)N1CCN(c2cc3c(cc2F)c(=O)c(C(=O)O)cn3C2CC2)CC1)c1nc(-c2ccc(C)cc2)cs1`, for which the growth was -0.725% (active).

As to `O=C1c2c(c3c4cc(Br)ccc4[nH]c3c3ccc4ccccc4c23)C(=O)N1CCN1CCCCC1`, the growth was 15%.

With `Oc1cc2ccccc2c(-c2c(O)c(O)cc3ccccc23)c1O`, the growth was 26.6%.

Consider `CC[C@H](Nc1ncnc(N)c1C(N)=O)c1nc2cccc(NCc3ccc(C(=O)NO)cc3)c2c(=O)n1-c1ccccc1`, for which the growth was 32.2%.

As for `CCN1C(=O)N(CC)C2C1NN=c1s/c(=C\c3ccc[nH]3)c(=O)n12` (centres undefined), the growth is 5.56% (active).

Consider `CN1CCN(C(=O)[C@]23CCC(C)(C)C[C@@H]2C2=CC[C@@H]4[C@@]5(C)Cc6c([nH]c7ccccc67)C(C)(C)[C@@H]5CC[C@@]4(C)[C@]2(C)CC3)CC1`, for which the growth was 98%.

Take `Cc1nn(C)c2ncnc(Nc3ccccc3Br)c12`: the growth was 107%.

In the case of `O=C(O)C1[S][Sb]([CH](C(=O)O)[CH](C(=O)O)[Sb]2[S]C(C(=O)O)C(C(=O)O)[S]2)[S]C1C(=O)O` (centres undefined), the growth was 81.6%.

`[2H]C([2H])([2H])Oc1cc(F)ccc1/C=C/C(=O)/C=C(/C=C/c1ccc(F)cc1OC([2H])([2H])[2H])OB(F)F`: the growth was 46.1%.

In the case of `O=C(NCc1ccccc1)C(Cl)Cl`, the growth is 85.2%.

For the molecule `CC1=NN2C(=NC3=C(CCC/C3=C\c3ccc(Cl)cc3)C2c2ccc(Cl)cc2)S1` (centres undefined), the growth was 95.6%.

Turning to `COc1cc(C2CC(c3ccc(Cl)cc3)=NN2c2ccc(Cl)cc2)cc(OC)c1OC` (centres undefined), the growth is 100%.

Consider `COC(=O)c1sc(-c2ccc(C)cc2)cc1O`, for which the growth is 99.5%.

Regarding `CC1(C)N=C(N)N=C(N)N1c1cccc(OCCOc2cccc([N+](=O)[O-])c2)c1`, the growth was 25.1%.

Take `CCOCCC(=O)O`: the growth is 99.2%.

As to `O=[N+]([O-])c1ccc(N=Nc2cc(S(=O)(=O)O)c3cccc(S(=O)(=O)O)c3c2O)cc1`, the growth was 118%.

As to `CN1C(=O)N(C)C2C1NN=c1s/c(=C\C=C\c3ccccc3)c(=O)n12` (centres undefined), the growth is 13.9%.

Consider `COc1cc(NCc2ccccc2O)c2ncccc2c1`, for which the growth was 90.4%.

Consider `Cn1c(SCC(=O)c2cccs2)nc2ccccc2c1=O`, for which the growth is 68.7%.

Take `C=C1C(=O)O[C@H]2[C@H]1CC/C(COC(=O)c1cc3ccccc3o1)=C\CC[C@@]1(C)O[C@@H]21`: the growth was -71.2% (active).

In the case of `NC(=O)c1c(NC(=O)c2ccc(C3CCCCC3)cc2)sc2c1CCC(=O)C2`, the growth was -10.3% (active).

Take `O=C(NCc1ccccc1O)c1cccc2ccccc12`: the growth is 84.9%.

As for `CC(=O)Nc1nc(C)c(C(=O)NNS(=O)(=O)c2ccccc2)s1`, the growth is 107%.

Take `COc1cc2nc(NC3CCC3)nc(NC3CCN(C(C)C)CC3)c2cc1OC`: the growth was 16.5%.

On to `CNC1=C([N+](=O)[O-])C(c2ccc(OC)cc2)C(C#N)=C(c2cccs2)O1` (centres undefined), for which the growth was 117%.
